Values joined by “and” are separate entries in the source; they are usually repeats but may differ in a detail not shown here. Identical values can stand only once. Results filed as inconclusive are left out. Some structures have more than one record in an assay (separate samples or runs), and their calls can disagree. Active and inactive are the calls of the source. Unless noted, calls come from the whole dose curve.
Experiments:
[1] = Nuclear factor erythroid 2-related factor 2/antioxidant responsive element (Nrf2/ARE) small molecule agonists: qHTS cell viability counter screen in human keratinocytes (AID 1919968; active = well fitted curve in the direction sought with a large enough effect in the repeat runs; an effect the other way counts as inactive or inconclusive; note: nearly all actives have a fitted effect of over 55% in size; note: potency is the fitted concentration of half-maximal effect)
How it was run: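 Stably transfected HaCaT (KeratinoSens), 1,500/well. Test agents in DMSO were applied for 23 h, 37 C/5% CO2. CellTiter-Fluor was incubated 1 h before the fluorescence read.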

[2] = Nuclear factor erythroid 2-related factor 2/antioxidant responsive element (Nrf2/ARE) small molecule agonists: luciferase reporter gene qHTS assay in human keratinocytes (AID 1919969); note: nearly all actives have a fitted effect of over 35% in size; note: potency is the fitted concentration of half-maximal effect
[3] = target: Gonadotropin-releasing hormone receptor (Homo sapiens) (UniProt P30968); test: Human gonadotropin-releasing hormone receptor (GnRHR) small molecule agonists, calcium flux assay in GnRHR-HEK293 cells (AID 1920063); note: nearly all actives have a fitted effect of over 35% in size
Sequence of Gonadotropin-releasing hormone receptor (Homo sapiens) (P30968 whole entry, looked up): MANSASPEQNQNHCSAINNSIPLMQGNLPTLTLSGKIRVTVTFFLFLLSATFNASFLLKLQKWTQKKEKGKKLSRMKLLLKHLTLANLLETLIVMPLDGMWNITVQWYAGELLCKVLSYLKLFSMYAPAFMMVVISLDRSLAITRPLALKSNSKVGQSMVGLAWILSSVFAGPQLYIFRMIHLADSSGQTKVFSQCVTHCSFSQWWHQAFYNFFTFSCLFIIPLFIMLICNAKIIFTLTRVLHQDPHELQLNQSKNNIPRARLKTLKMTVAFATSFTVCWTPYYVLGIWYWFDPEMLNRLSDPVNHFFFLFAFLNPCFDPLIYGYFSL
How it was run: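 Stable human GnRHR HEK293 line. 18 h plating, then calcium dye for 1 h at 37 C. Agonist-mode compound addition from DMSO stocks; fluorescence monitored 3 min.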

[4] = target: KiSS-1 receptor (Homo sapiens) (UniProt Q969F8); test: Human kisspeptin (KISS1R) small molecule agonists, calcium flux assay in KISS1R-HEK293 cells (AID 1920064; active = well fitted curve in the direction sought with a large enough effect in the repeat runs; an effect the other way counts as inactive or inconclusive)
Sequence of KiSS-1 receptor (Homo sapiens) (Q969F8 whole entry, looked up): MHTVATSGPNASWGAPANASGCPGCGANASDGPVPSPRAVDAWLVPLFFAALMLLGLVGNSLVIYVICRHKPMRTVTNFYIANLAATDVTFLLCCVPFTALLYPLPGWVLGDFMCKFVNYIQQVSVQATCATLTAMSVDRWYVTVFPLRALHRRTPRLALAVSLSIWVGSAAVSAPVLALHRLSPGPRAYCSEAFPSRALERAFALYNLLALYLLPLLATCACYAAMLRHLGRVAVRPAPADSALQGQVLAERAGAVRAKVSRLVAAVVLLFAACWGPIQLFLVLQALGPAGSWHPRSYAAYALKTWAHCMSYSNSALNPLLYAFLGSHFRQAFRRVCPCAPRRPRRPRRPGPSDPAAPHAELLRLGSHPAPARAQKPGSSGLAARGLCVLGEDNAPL
How it was run: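 After overnight (18 h) culture at 37 C/5% CO2, human KISS1R-HEK293 cells received calcium dye for 1 h, then test compound; emission at 540 nm (excitation 480 nm) was tracked for 3 min.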

[5] = G protein-coupled receptor (GPCR) small molecule agonists, calcium flux assay: HEK293 wild type cell line counter screen (AID 1920065)
How it was run: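 Following 18 h incubation at 37 C/5% CO2, plates got calcium dye for 1 h; compounds, ATP or DMSO were then pinned in and fluorescence followed kinetically (480/540 nm).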

[6] = p53 small molecule agonists, cell-based qHTS assay with human liver microsomes (AID 1963577); note: potency is the fitted concentration of half-maximal effect
How it was run: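 HLM-supplemented p53RE-bla reporter assay: 16 h compound exposure at 37 C, microsomes and NADPH each 0.5 mg/mL final, read by fluorescence intensity.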

[7] = p53 small molecule agonists, cell-based qHTS assay with rat liver microsomes (AID 1963578); note: potency is the fitted concentration of half-maximal effect
How it was run: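 Quantitative HTS of the Tox21 10K library: p53RE-bla cells, rat liver microsomes plus NADPH at 0.5 mg/mL final each, 16 h at 37 C, beta-lactamase fluorescence detection.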

[8] = p53 small molecule agonists, cell-based qHTS assay with human liver microsomes: qHTS cell viability counter screen (AID 1963579); note: nearly all actives have a fitted effect of over 45% in size; note: potency is the fitted concentration of half-maximal effect
How it was run: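 Viability of p53RE-bla cells is measured as CellTiter-Glo luminescence following a 16 h, 37 C incubation with compound, liver microsomes from human donors and NADPH.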

[9] = p53 small molecule agonists, cell-based qHTS assay with rat liver microsomes: qHTS cell viability counter screen (AID 1963580); note: nearly all actives have a fitted effect of over 45% in size
How it was run: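 Cytotoxicity counter screen: intracellular ATP measured by CellTiter-Glo luminescence in the same wells as the beta-lactamase reporter read, on HCT-116 p53RE-bla cells exposed 16 h at 37 C to compounds with rat liver microsomes and NADPH, each 0.5 mg/mL final.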

[10] = p53 small molecule agonists, cell-based qHTS assay: qHTS cell viability counter screen (AID 1963581); note: nearly all actives have a fitted effect of over 45% in size
How it was run: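 qHTS counter screen: 16 h compound exposure at 37 C of p53RE-bla HCT-116 cells (4,000 per well, seeded 5 h prior), cell viability by ATP luminescence.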

[11] = target: 5-hydroxytryptamine receptor 2A (Homo sapiens) (UniProt P28223); test: 5-hydroxytryptamine receptor 2A (HTR2A) small molecule antagonists, cell-based qHTS assay (AID 1963586); note: nearly all actives have a fitted effect of over 45% in size; note: potency is the fitted concentration of half-maximal effect
Sequence of 5-hydroxytryptamine receptor 2A (Homo sapiens) (P28223 whole entry, looked up): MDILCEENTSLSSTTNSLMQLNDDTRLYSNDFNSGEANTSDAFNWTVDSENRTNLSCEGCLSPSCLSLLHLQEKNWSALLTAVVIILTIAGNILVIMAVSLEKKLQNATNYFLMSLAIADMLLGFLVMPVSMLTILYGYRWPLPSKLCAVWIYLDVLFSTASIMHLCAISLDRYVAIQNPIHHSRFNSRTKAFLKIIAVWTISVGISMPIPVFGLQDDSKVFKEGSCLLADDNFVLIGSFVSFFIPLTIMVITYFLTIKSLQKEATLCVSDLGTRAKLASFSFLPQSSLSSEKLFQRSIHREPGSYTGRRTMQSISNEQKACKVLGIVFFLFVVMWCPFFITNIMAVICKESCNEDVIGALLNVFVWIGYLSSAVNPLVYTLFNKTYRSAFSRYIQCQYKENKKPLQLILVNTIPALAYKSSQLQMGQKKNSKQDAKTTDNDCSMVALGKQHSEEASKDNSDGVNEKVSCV
How it was run: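 CHO cells stably expressing human HTR2A were plated for 18 h at 37 C, then loaded with calcium dye for 1 h. Compounds were preincubated 5 min at room temperature before DOI (4 nM solution) was added. Kinetic fluorescence was read for 3 min.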

[12] = target: 5-hydroxytryptamine receptor 2A (Homo sapiens) (UniProt P28223); test: 5-hydroxytryptamine receptor 2A (HTR2A) small molecule agonists, cell-based qHTS assay (AID 1963587); note: nearly all actives have a fitted effect of over 30% in size
How it was run: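 CHO cells stably expressing human HTR2A, plated 18 h, loaded with calcium dye 1 h at 37 C. Agonist mode: compounds added and intracellular calcium fluorescence recorded kinetically for 2 min at 1 sec intervals.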

[13] = target: Muscarinic acetylcholine receptor M1 (Homo sapiens) (UniProt P11229); test: Cholinergic receptor muscarinic 1 (CHRM1) small molecule antagonists, cell-based qHTS assay (AID 1963588); note: nearly all actives have a fitted effect of over 40% in size
Sequence of Muscarinic acetylcholine receptor M1 (Homo sapiens) (P11229 whole entry, looked up): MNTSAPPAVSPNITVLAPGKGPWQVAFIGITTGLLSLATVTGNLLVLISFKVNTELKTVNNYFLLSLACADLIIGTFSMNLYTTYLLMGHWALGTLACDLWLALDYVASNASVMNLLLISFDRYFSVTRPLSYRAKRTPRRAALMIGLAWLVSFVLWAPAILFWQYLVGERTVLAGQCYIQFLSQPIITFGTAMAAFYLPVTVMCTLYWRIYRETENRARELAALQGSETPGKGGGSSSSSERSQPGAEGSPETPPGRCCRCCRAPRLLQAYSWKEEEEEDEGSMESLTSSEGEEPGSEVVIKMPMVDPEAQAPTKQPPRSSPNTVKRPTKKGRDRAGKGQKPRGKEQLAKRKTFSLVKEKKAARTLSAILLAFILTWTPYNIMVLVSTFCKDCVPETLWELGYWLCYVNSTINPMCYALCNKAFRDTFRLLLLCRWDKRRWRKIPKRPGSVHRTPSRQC
How it was run: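 Compounds were tested at 15 concentrations in three independent runs. Dye-loaded CHRM1-CHO cells were exposed 5 min at room temperature before stimulation by acetylcholine added at 50nM. Intracellular calcium was read kinetically on FDSS for 3 min.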

[14] = target: Muscarinic acetylcholine receptor M1 (Homo sapiens) (UniProt P11229); test: Cholinergic receptor muscarinic 1 (CHRM1) small molecule agonists, cell-based qHTS assay (AID 1963589); note: nearly all actives have a fitted effect of over 35% in size
How it was run: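 Kinetic fluorescence (1 s intervals) of calcium-sensitive dye in human M1 CHO cells after compound addition; cells pre-incubated 18 h at 37 C/5% CO2 and dye-loaded 1 h.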

[15] = cAMP Responsive Elements (CRE) small molecule agonists, cell-based qHTS assay (AID 1963590)
How it was run: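 Test agents in DMSO were incubated 3 h at 37 C/5% CO2 with CRE-bla HEK 293T cells seeded 18 h earlier; LiveBLAzer B/G FRET substrate was added and read after 2 h at room temperature.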

[16] = cAMP Responsive Elements (CRE) small molecule antagonists, cell-based qHTS assay (AID 1963591; active = well fitted inhibition curve with a large enough effect in the signal ratio in the repeat runs, not every such curve was filed as active; the % refers to the signal ratio)
How it was run: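 Reporter line CRE-bla HEK 293T in dialyzed-FBS DMEM; cells preincubated 18 h, treated 3 h with compound plus NKH477 (0.25 uM final); LiveBLAzer FRET, 2 h RT.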

[17] = target: Beta-2 adrenergic receptor (Homo sapiens) (UniProt P07550); test: Adrenergic beta2 receptor (ADRB2) small molecule antagonists, cell-based qHTS assay (AID 1963592); note: series mostly up to about 92 µM; nearly all actives have a fitted effect of over 50% in size
Sequence of Beta-2 adrenergic receptor (Homo sapiens) (P07550 whole entry, looked up): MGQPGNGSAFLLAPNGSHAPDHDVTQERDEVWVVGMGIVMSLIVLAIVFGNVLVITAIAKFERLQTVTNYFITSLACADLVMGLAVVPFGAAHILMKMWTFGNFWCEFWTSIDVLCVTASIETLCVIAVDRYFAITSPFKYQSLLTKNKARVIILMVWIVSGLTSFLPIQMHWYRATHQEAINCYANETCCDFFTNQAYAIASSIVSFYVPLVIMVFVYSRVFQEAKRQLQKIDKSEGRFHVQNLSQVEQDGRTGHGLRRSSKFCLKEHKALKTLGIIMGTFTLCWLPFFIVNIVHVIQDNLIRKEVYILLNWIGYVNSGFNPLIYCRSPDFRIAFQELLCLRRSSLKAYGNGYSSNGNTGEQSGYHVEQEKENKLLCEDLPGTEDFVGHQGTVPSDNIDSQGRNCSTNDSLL
How it was run: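 Assay format: CHO-ADRB2 cells, 18-20hr seeding at 37C/5% CO2, then compound plus 1nM isoproterenol agonist mix for 0.5hr RT. Homogeneous time-resolved fluorescence cAMP detection after 1hr, expressed as 665/615 nm ratio.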

[18] = target: D(2) dopamine receptor (Homo sapiens) (UniProt P14416); test: Dopamine D2 receptor (DRD2) small molecule agonists, cell-based qHTS assay (AID 1963594); note: nearly all actives have a fitted effect of over 35% in size
Sequence of D(2) dopamine receptor (Homo sapiens) (P14416 whole entry, looked up): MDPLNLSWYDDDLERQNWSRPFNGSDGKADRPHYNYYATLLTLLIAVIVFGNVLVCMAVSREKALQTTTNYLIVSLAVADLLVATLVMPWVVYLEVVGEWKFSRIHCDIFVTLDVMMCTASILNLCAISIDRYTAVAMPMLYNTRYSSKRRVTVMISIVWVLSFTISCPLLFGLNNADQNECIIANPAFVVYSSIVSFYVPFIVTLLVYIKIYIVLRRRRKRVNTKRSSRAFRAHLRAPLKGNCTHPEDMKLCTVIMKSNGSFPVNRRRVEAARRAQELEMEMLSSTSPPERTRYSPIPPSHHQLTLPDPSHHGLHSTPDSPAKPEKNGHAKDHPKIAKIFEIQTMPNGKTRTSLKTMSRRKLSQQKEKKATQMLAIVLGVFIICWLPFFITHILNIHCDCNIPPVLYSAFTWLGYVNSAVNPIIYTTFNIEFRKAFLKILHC
How it was run: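 HEK293 cells stably expressing human DRD2, pre-treated with PDE inhibitor Ro20-1724 (0.1 mM final) and compound 10 min at room temperature, then stimulated with NKH477 (200nM […]) for 30 min. cAMP read by HTRF (665/620 nm).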

[19] = target: D(2) dopamine receptor (Homo sapiens) (UniProt P14416); test: Dopamine D2 receptor (DRD2) small molecule antagonists, cell-based qHTS assay (AID 1963595; active = well fitted inhibition curve with a large enough effect in the signal ratio in the repeat runs, with a control signal flat; the % refers to the signal ratio)
How it was run: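 HTRF cAMP read-out at 665 and 620 nm emission (340 nm excitation). Antagonist mode: compounds were tested against 12 nM quinpirole in DRD2-HEK293 cells, with 200 nM NKH477 raising cAMP and 0.1 mM Ro20-1724 blocking its breakdown.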

[20] = target: Beta-2 adrenergic receptor (Homo sapiens) (UniProt P07550); test: Adrenergic beta2 receptor (ADRB2) small molecule agonists, cell-based qHTS assay (AID 1963593);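 note: CHO cells stably overexpressing human ADRB2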
How it was run: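 CHO cells stably over-expressing ADRB2 were plated overnight at 37C, then dosed with compounds plus a stimulation mix containing 100uM IBMX and 25uM Ro-20-1724 for 0.5hr at room temperature. cAMP was measured by HTRF competition, 1hr.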

Measured: Potency

NC(=O)N[C@@H](CCC(=O)O)C(=O)O
active: [11] 8.18 µM
inactive: [1] | [2] | [3] | [4] | [5] | [6] | [7] | [8] | [9] | [10] | [12] | [13] | [14] | [15] | [16] | [17] | [18]

NC(=O)c1ccc([N+](=O)[O-])cc1
inactive: [1] | [2] | [3] | [4] | [5] | [6] | [7] | [8] | [9] | [10] | [12] | [13] | [14] | [15] | [16] | [17] | [18] | [19]

[Cl][Nd]([Cl])[Cl]
inactive: [1] | [2] | [3] | [4] | [5] | [6] | [7] | [8] | [9] | [10] | [11] | [12] | [13] | [14] | [15] | [16] | [17] | [20] | [18] | [19]

c1ccc(Nc2cccc3ccccc23)cc1
active: [1] 61.9 µM | [8] 46.4 µM
inactive and 68.6 µM (active): [2]
inactive: [3] | [4] | [5] | [6] | [7] | [9] | [10] | [12] | [13] | [14] | [17] | [18] | [19]

CCCCC(CC)CCC(CC(C)C)OS(=O)(=O)O (stereo not drawn)
inactive: [1] | [2] | [3] | [4] | [5] | [6] | [7] | [8] | [9] | [10] | [11] | [12] | [13] | [14] | [15] | [16] | [17] | [20] | [18] | [19]

CC(C)(C)c1ccc(CCC=O)cc1
inactive: [1] | [2] | [3] | [4] | [5] | [6] | [7] | [8] | [9] | [10] | [11] | [12] | [13] | [14] | [15] | [16] | [17] | [18] | [19]

CC(=O)O[C@]1(C(C)=O)CC[C@H]2[C@@H]3C=C(C)C4=CC(=O)CC[C@]4(C)[C@H]3CC[C@@]21C
inactive: [1] | [2] | [3] | [4] | [5] | [6] | [7] | [8] | [9] | [10] | [17] | [20] | [18] | [19]

COc1ccc2cc(C=O)ccc2c1
inactive: [1] | [2] | [3] | [4] | [5] | [6] | [7] | [8] | [9] | [11] | [12] | [13] | [14] | [15] | [16] | [17] | [20] | [19]

CC(C)COC(=O)c1ccccc1O
inactive: [1] | [2] | [3] | [4] | [5] | [6] | [7] | [8] | [9] | [11] | [12] | [13] | [14] | [15] | [16] | [17] | [20] | [19]

Nc1nc(N)c2nc(-c3ccccc3)c(N)nc2n1
active: [6] 18.2 µM | [7] 29.2 µM and 17.8 µM
inactive: [1] | [2] | [3] | [4] | [5] | [8] | [9] | [10] | [17] | [20] | [18] | [19]

CCOc1ccc(N)c([N+](=O)[O-])c1
inactive: [1] | [2] | [3] | [4] | [5] | [6] | [7] | [8] | [9] | [10] | [11] | [12] | [14] | [15] | [16] | [17] | [20] | [18] | [19]

O=c1[nH]c(=O)c2ccccc2o1
inactive: [1] | [2] | [3] | [4] | [5] | [6] | [7] | [8] | [9] | [11] | [12] | [13] | [14] | [15] | [16] | [17] | [20] | [19]

c1c[nH]cn1
inactive: [1] | [2] | [3] | [4] | [5] | [6] | [7] | [8] | [9] | [10] | [11] | [12] | [14] | [15] | [16] | [17] | [18] | [19]

CCOC(=O)CN
inactive: [1] | [2] | [3] | [4] | [5] | [6] | [7] | [8] | [9] | [10] | [12] | [13] | [14] | [15] | [16] | [17] | [18] | [19]

From PubChem BioAssay (Tox21)
